“And” between values parts separate entries of the source, which are not always exact repeats. Equal entries are not always repeated. Screen size: about 260,000 compounds; about 1,500 (0.58%) were called active. Roughly 5% stayed inconclusive and do not appear here.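 How the source made its calls: active means inhibition above a set limit at one or more doses, reproduced on every date tested; inconclusive means results disagree between test dates, or hit never tested in dose response; inactive means the rest.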 Not all results are given here. Measured potencies and affinities stand elsewhere.
Target: Virion infectivity factor (Human immunodeficiency virus type 1 group M subtype B (isolate BH10)) + Virion infectivity factor (Human immunodeficiency virus type 1 group M subtype B (isolate BRU/LAI)) + Virion infectivity factor (Human immunodeficiency virus type 1 group M subtype B (isolate PCV12)) + Virion infectivity factor (Human immunodeficiency virus type 1 group M subtype B (isolate HXB2)) + DNA dC->dU-editing enzyme APOBEC-3G (Homo sapiens) (UniProt P69720+P69721+P69722+P69723+Q9HC16)
Assay: inhibitors of Vif binding to APOBEC3G peptide, primary screen, biochemical, TR-FRET, GST-Vif 1-94, biotin-A3G peptide, dose response retest (AID 1117319);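 further: Vif residues 1-94 fused to GST binding biotinylated APOBEC3G peptide 110-148; 0% = full assay without inhibitor and 100% = GST in place of GST-Vif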
Conditions: active compounds read high

inhibition, inactive:
N#CC1=C(S)N=C(N)C(c2nc(-c3ccccc3)cs2)C12CCCCC2 (configuration not stated) 13.7%, CCOC(=O)c1ccc(NC(=O)CSc2nnc(Cn3c(=O)sc4ccccc43)n2C)cc1 -11.7%, O=C(CN(C(=O)CNS(=O)(=O)c1ccc(F)cc1)C1CCCC1)NCc1ccco1 -8.82%, COC(=O)Cn1cnc2c(nnn2-c2ccc(OC)cc2)c1=O -8.1%, O=C(/C=N/O)NCc1cccnc1 -3.6%, O=C(N=C1SC2CS(=O)(=O)CC2N1c1ccc(Br)cc1)C1CCCO1 (configuration not stated) 2.67%, NC(=O)CN1C(=O)/C(=c2\sc3nc(=O)c(Cc4ccccc4)nn3c2=O)c2ccccc21 -13.2%, COC(=O)c1cc(Br)c(=O)n(CC(C)C)c1 4.6%, CC(C)c1cc(C(=O)OCC(=O)NC2CC2)c(O)c(C(C)C)c1 1.52%, Nc1cc(C(=O)O)ccc1N1CCCCCC1 8.01%, NC(=O)c1cc(N)ccc1N1CCCCC1 -6.02%, CC1CCCCN1c1ccc(N)cc1C(N)=O (configuration not stated) 0.06%, COC(=O)c1ccc(N2CCCCC2)c(N)c1 24.1%, Cc1cccc(NC(=O)C2SC(=Nc3c(C)cccc3C)C(C(=O)N3CCOCC3)=C2N)c1 (configuration not stated) 13.6%, N#Cc1ccccc1CN1C(=O)NC(Cc2c[nH]c3ccccc23)C1=O (configuration not stated) -3.01%, COc1ccc(C(=O)N/N=C/c2ccc(SC)cc2)cc1 -0.44%, COc1ccc(/C=N/NC(=O)c2ccc3c(c2)OCO3)cc1 -0.02%, CSCCC(NC(=O)c1ccccc1)C(=O)N/N=C(\C)c1ccccc1 (configuration not stated) -5.06%, Nc1cc(C(=O)O)ccc1Nc1ccccc1 13%, Cc1ccc(NS(=O)(=O)c2cc(N)ccc2Cl)c(C)c1 28.9%, Cc1ccc(Nc2ccc(C(=O)O)cc2N)cc1 15%, Nc1cccc(Nc2ccccc2)c1 1.33%, Cc1ccc(-n2cc(-c3ccccc3)c3c(NN4CCOCC4)ncnc32)cc1 21%, COc1cc2nc(N(CCN(C)C)C(=O)c3ccc4ccccc4c3)sc2cc1OC -3.84%, O=C1COc2ccc(C(=O)COC(=O)Cc3ccc(F)cc3)cc2N1 -9.09%, Nc1c(C(=O)OCC(=O)Nc2ccc(Cl)cc2[N+](=O)[O-])[nH]c(=O)[nH]c1=O -3.88%, CCc1cc2cccc(C)c2nc1SCC(=O)N1CCN(C(=O)c2ccco2)CC1 5.89% and -1.51%, CCc1cc2cc(C)ccc2nc1SCC(=O)N1CCN(C(=O)c2ccco2)CC1 3.37%, Cc1cccc(N2CCN(C(=O)c3ccccc3NC(=O)C3=CSCCO3)CC2C)c1 (configuration not stated) 0.87%, Cc1cc(=O)[nH]c2c3ccccc3nn12 -4.45%, CCOc1ccc(C2C(C(=O)OC)=C(C)N=C3SCCC(=O)N32)cc1OCC (configuration not stated) -1.89%, CC(C)C(NCc1c(Cl)cccc1Cl)C(=O)O (configuration not stated) -1.01%, c1ccc(COn2c(-c3ccccc3)nc3c2CCc2nonc2-3)cc1 -7.03%, COn1c(-c2ccccc2)nc2c1CCc1c-2no[n+]1[O-] 3.61%, Cc1c(C(=O)O)oc2c1C(=O)CC(C)(C)C2 -2.53%, CC1CC(C)CN(CC(C)(C)NS(=O)(=O)c2ccccc2)C1 (configuration not stated) 17.8%, O=C1C2C3C=CC(CC3)C2C(=O)N1c1ccc(Cl)cc1 (configuration not stated) 1.42%, CCN(CC)C(=O)[C@H]1C[C@H](CC(=O)NC(C)(C)C)C(=O)N2CCc3c([nH]c4cc(CCC(=O)N(C)C)ccc34)[C@]12C -0.23%, Cc1c(NS(=O)(=O)c2ccc(Cl)c(C(=O)OC(C)C(=O)NCc3ccco3)c2)c(=O)n(-c2ccccc2)n1C (configuration not stated) 5.59%, COC(=O)CNC(=O)C(C)(C)Oc1ccc(Cl)cc1 -6.52%, COc1cccc(OC)c1C(=O)OCC(=O)NCc1ccco1 5.04%, O=C(COC(=O)Cc1ccc(F)cc1)NCc1ccco1 -14.6%, COc1ccccc1OCC(=O)NCc1ccco1 8.05%, CC(C)(Oc1ccc(Cl)cc1)C(=O)NCC(c1ccco1)N1CCCCC1 (configuration not stated) 1.39%, O=C(COC(=O)Cc1ccc(Cl)c(Cl)c1)NCc1ccco1 7.25%, CNC(=S)N1CCN(c2ccc(Cl)c(Cl)c2)CC1 1.98%, O=C1CSC(c2ccc(Cl)c(Cl)c2)N1c1nccs1 (configuration not stated) 2.94%, CN(C)C(=O)c1ccc(NC(=O)CSc2nnc(-c3ccc4c(c3)OCO4)o2)cc1 1.62%, C/C(=N\Nc1ccc(F)cc1)c1ccc(N2CCOCC2)c(F)c1 6.07%, CC(=O)c1ccc(NC(=O)c2cnsn2)cc1 4.53%, CCN(CC)C(=O)[C@H]1C[C@H](CC(=O)NCCc2ccccn2)C(=O)N2CCc3c([nH]c4cc(CCC(=O)N(C)C)ccc34)[C@]12C 17.5%, CCNC(=S)N/N=C/c1c(C)nn(-c2cccc(Cl)c2)c1Cl 5.39%, CC(=O)C1=C(C)OC(N)=C(C#N)C1c1cc2cccc(C)c2nc1Cl (configuration not stated) -1.1%, CC(=O)C1=C(C)OC(N)=C(C#N)C1c1cc2cc(C)c(C)cc2nc1Cl (configuration not stated) 9.71%, COc1ccc2nc(NC(=O)C3CCN(C(=O)c4ccc(F)cc4)CC3)sc2c1 -12.6%, CCc1oc(C(=O)OC)cc1CSC(=N)N -0.44%, Cc1cc2ccccn2c1C(=O)c1nc(NCc2ccccc2)ncc1Cl -3.29%, COc1cccc(C(=O)OCC(=O)Nc2ccc3c(c2)OCCO3)c1 -5.71%, CSc1ncccc1C(=O)OCC(=O)NC(=O)NCCC(C)C -2.12%, O=C(NCC(c1cccs1)N1CCOCC1)c1ccc(Br)o1 (configuration not stated) 22.6%, COc1ccc(-c2nnc(Nc3ccc(S(=O)(=O)Nc4nccs4)cc3)c3ccccc23)cc1 12.6%, CC(=O)Nc1ccc(S(=O)(=O)Nc2nccs2)cc1 -1.8%

Source: PubChem BioAssay AID1117319 (Southern Research Institute, 2015)
